# According to PubChem BioAssay (NCATS):
# Records with an inconclusive call do not appear. Where a call stands in place of a potency, no number is given. Calls of active or inactive are those of the source. Unless noted, calls follow the shape of the full dose curve.
# Legend:
# [1] = biological target: Estrogen receptor (Homo sapiens) (UniProt P03372); assay: qHTS assay for small molecule agonists of estrogen receptor alpha signaling (AID 588514); also: nearly all actives have a fitted effect of over 70% in size
# Summary of the method: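 ER-alpha-UAS-bla GripTite HEK 293 cells in medium with 2% charcoal/dextran-treated FBS were treated with compound titrations at 37 C for 18 hrs; beta-lactamase reporter read by CCF4 fluorescence after 2 hrs at RT.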
# [2] = biological target: Peroxisome proliferator-activated receptor gamma (Homo sapiens) (UniProt P37231); assay: qHTS assay for small molecule agonists of peroxisome proliferator-activated receptor gamma signaling (AID 588536; active = well fitted curve in the direction sought with a large enough effect in the signal ratio, with a control signal flat, not every such curve was filed as active; the % refers to the signal ratio)
# Summary of the method: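 HEK293 UAS-bla reporter line, 1% charcoal/dextran FBS; titration, 16 h, 37 C; CCF4 loading 2 h RT; fluorescence 460/530 nm. Normalized to rosiglitazone 2 uM = 100%, DMSO = 0%.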
# [3] = biological target: Vitamin D3 receptor (Homo sapiens) (UniProt P11473); assay: qHTS assay for small molecule antagonists of vitamin D receptor signaling (AID 588541);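 also: receptor activated by calcitriol during compound treatment; series mostly up to about 77 µM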
# Summary of the method: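 VDR-UAS-bla HEK293T cells (2000/well, 2% charcoal-stripped FBS) were treated with titrated compounds plus 1-alpha,25-dihydroxyvitamin D3 (50 nM or 3 nM final) for 16 h at 37 C. CCF4 beta-lactamase fluorescence was read; Hill fits gave IC50.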
# [4] = biological target: Vitamin D3 receptor (Homo sapiens) (UniProt P11473); assay: qHTS assay for small molecule agonists of vitamin D receptor signaling (AID 588543)
# Summary of the method: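 β-lactamase reporter, VDR-UAS-bla HEK293T, agonist mode. Cells plated 5 h at 37 °C, compound titration 16 h at 37 °C, CCF4 dye 2 h RT, ratio 460/530 nm. Hill fit → EC50, efficacy vs 50 nM 1α,25-(OH)2D3.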
# [5] = qHTS assay for small molecule agonists of retinoid X receptor alpha signaling (AID 588544); conditions: HEK293T RXRa-UAS-bla, beta-lactamase reporter, 18 h; 530 nm emission
# [6] = biological target: Retinoic acid receptor RXR-alpha (Homo sapiens) (UniProt P19793); assay: as above
# [7] = qHTS assay for small molecule antagonists of retinoid X receptor alpha signaling (AID 588546; active = well fitted inhibition curve with a large enough effect in the signal ratio, with a control signal flat, not every such curve was filed as active; the % refers to the signal ratio;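 also: cells stimulated with 9-cis-retinoic acid as agonist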); conditions: HEK293T RXRa-UAS-bla, beta-lactamase ratio, antagonist mode; measured here: W530 green channel, cytotoxicity proxy
# Summary of the method: (§1)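 Beta-lactamase reporter inhibition, read as CCF4 fluorescence ratio (ex 405, em 460/530 nm) after 2 h at RT. HEK293T UAS-bla cells, 2500/well, were stimulated with 9-cis-RA at 500 or 100 nM final alongside test compound for 18 h at 37 C.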
# [8] = biological target: Retinoic acid receptor RXR-alpha (Homo sapiens) (UniProt P19793); assay: as above; conditions: HEK293T RXRa-UAS-bla, beta-lactamase ratio, antagonist mode
# Summary of the method: as §1
# [9] = qHTS assay for small molecule activators of the nuclear factor-kappa B (NF-kB) signaling pathway (AID 651749; active = well fitted activation curve with a large enough effect in the signal ratio; the % refers to the signal ratio; also: series mostly up to about 77 µM); conditions: NF-kB-bla ME-180 cells, beta-lactamase FRET ratio, 16 h; activation: stronger effect = higher value
# Summary of the method: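 ME-180 cells stably carrying a beta-lactamase reporter under an NF-kB response element were exposed to compound or DMSO vehicle for 16 hr at 37C, 5% CO2. Pathway activation was read by FRET, since reporter expression disrupts FRET.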
# [10] = biological target: Peroxisome proliferator-activated receptor alpha (Homo sapiens) (UniProt Q07869); assay: qHTS assay for small molecule agonists of the peroxisome proliferator-activated receptor alpha (PPARalpha) signaling pathway (AID 651778; active = well fitted curve in the direction sought with a large enough effect; an effect the other way counts as inactive or inconclusive); conditions: PathHunter PPARalpha complementation, chemiluminescence, 6 h; max response: stronger effect = higher value
# Summary of the method: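 Cells plated at 2,000/well and held overnight at 37 C, 5% CO2, then compound added by pin tool for 6 hr; after PathHunter detection reagent and 60 min at room temperature, chemiluminescence from enzyme complementation was read.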
# [11] = qHTS assay for small molecule agonists of the antioxidant response element (ARE) signaling pathway measured by Nrf2-dependant transcriptional activity (AID 720636; active = well fitted curve in the direction sought with a large enough effect in the repeat runs; an effect the other way counts as inactive or inconclusive;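 also: HepG2 cells with an ARE-driven luciferase reporter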)
# Summary of the method: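 Nrf2-dependent transcription is measured in ARE-luc HepG2 cells: compound is applied for 16 hr at 37 C after a 6 hr attachment period, and luciferase activity is quantified by luminescence using ONE-Glo.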
# [12] = qHTS assay for small molecule agonists of the antioxidant response element (ARE) signaling pathway measured by Nrf2-dependant transcriptional activity - cell viability counter screen (AID 720653; active = well fitted curve in the direction sought with a large enough effect in the repeat runs; an effect the other way counts as inactive or inconclusive); conditions: ARE-bla HepG2 viability, CellTiter-Glo ATP luminescence, 16 h; max response: stronger effect = lower value
# Summary of the method: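 ARE-bla HepG2 cells (2,000/well) rested 5 hrs at 37C/5% CO2, then exposed to compounds in DMSO for 16 hrs. Viability was read in the same wells as intracellular ATP by luminescence, 30 min at room temperature after reagent addition.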
# [13] = qHTS assay for cell viability of HEK293 cells (AID 743288; active = well fitted curve in the direction sought with a large enough effect; an effect the other way counts as inactive or inconclusive; also: nearly all actives have a fitted effect of over 50% in size); conditions: ATP luminescence (CellTiter-Glo), 18 h; max response: stronger effect = lower value
# Summary of the method: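 Environmental chemicals tested in qHTS format against parental HEK293 cells; 18 h treatment, 37 C; read-out ATP luminescence (CellTiter-Glo), 30 min RT development.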
# [14] = qHTS assay for cell viability of the p53RE-bla HCT-116 cell line (AID 743292; active = well fitted curve in the direction sought with a large enough effect; an effect the other way counts as inactive or inconclusive; also: nearly all actives have a fitted effect of over 55% in size)
# Summary of the method: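 ATP-based luminescence, 16 h compound exposure at 37 C, p53RE-bla HCT-116 cells at 4,000/well.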
# [15] = biological target: Nuclear receptor subfamily 1 group I member 2 (Rattus norvegicus) (UniProt Q9R1A7); assay: qHTS assay for small molecule activators of the rat pregnane X receptor (rPXR) signaling pathway (AID 651751; call rule not given here); conditions: rPXR reporter cells, luciferase (One-Glo), 24 h
# [16] = qHTS assay for small molecule activators of the human pregnane X receptor (PXR) signaling pathway (AID 720659; call rule not given here)
# [17] = biological target: Glucocorticoid receptor (Homo sapiens) (UniProt P04150); assay: qHTS assay for small molecule agonists of glucocorticoid receptor signaling (AID 588532; active = well fitted curve in the direction sought with a large enough effect in the signal ratio, with a control signal flat; the % refers to the signal ratio); conditions: HeLa MMTV-bla, beta-lactamase ratio, agonist, 18 h; stronger effect = higher value; percent of dexamethasone control, DMSO zero
# Summary of the method: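 Titration series, up to 92 uM, applied to GRE-bla HeLa cells for 18 h at 37 C. Detection by CCF4 FRET substrate after 2 h at RT.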
# [18] = biological target: Glucocorticoid receptor (Homo sapiens) (UniProt P04150); assay: qHTS assay for small molecule antagonists of glucocorticoid receptor signaling (AID 588533; active = well fitted inhibition curve with a large enough effect in the signal ratio, with a control signal flat, not every such curve was filed as active; the % refers to the signal ratio;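 also: cells stimulated with 2 nM dexamethasone as agonist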)
# Summary of the method: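 Antagonist-mode qHTS: compound titrations added to GRE-bla HeLa cells, then dexamethasone 2 nM final; 18 h, 37 C. CCF4 FRET fluorescence normalized to dexamethasone and DMSO; IC50 from Hill fit.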
# [19] = biological target: Thyroid hormone receptor beta (Homo sapiens) (UniProt P10828); assay: qHTS assay for small molecule agonists of thyroid hormone receptor beta signaling (AID 588545)
# Summary of the method: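 HEK 293 TR-UAS-bla; agonist mode; 18 hrs, 37 C; CCF4, ex 405/em 460 and 530 nm; norm. T3 10 nM = 100%, DMSO = 0%; Hill fit → EC50, efficacy.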
# [20] = qHTS assay for environmental chemicals that activate the Aryl hydrocarbon Receptor (AhR) signaling pathway (AID 651777; active = well fitted curve in the direction sought with a large enough effect; an effect the other way counts as inactive or inconclusive; also: nearly all actives have a fitted effect of over 15% in size); conditions: 1A2-DRE human hepatoma cells, luciferase, 24 h; activation: stronger effect = higher value
# Summary of the method: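 Reporter gene assay: hepatoma cells with DRE/CYP1A2-luciferase, 24 hr compound incubation at 37 C, 5% CO2, luminescence after One-Glo (30 min, RT).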
# Chain of Retinoic acid receptor RXR-alpha (Homo sapiens) (P19793 whole entry, looked up): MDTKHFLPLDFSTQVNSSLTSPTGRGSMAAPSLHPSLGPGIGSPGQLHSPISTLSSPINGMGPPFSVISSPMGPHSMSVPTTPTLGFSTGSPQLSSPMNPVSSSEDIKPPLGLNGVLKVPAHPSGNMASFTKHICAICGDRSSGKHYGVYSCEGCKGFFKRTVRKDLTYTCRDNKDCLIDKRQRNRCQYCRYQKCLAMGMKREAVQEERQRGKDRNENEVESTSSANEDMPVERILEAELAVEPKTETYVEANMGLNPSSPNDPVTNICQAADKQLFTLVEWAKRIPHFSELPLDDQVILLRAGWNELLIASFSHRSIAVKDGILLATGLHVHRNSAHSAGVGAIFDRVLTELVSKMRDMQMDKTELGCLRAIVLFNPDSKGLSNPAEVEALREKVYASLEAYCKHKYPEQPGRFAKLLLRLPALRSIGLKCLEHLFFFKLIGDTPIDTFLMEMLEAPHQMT
# Chain of Nuclear receptor subfamily 1 group I member 2 (Rattus norvegicus) (Q9R1A7 whole entry, looked up): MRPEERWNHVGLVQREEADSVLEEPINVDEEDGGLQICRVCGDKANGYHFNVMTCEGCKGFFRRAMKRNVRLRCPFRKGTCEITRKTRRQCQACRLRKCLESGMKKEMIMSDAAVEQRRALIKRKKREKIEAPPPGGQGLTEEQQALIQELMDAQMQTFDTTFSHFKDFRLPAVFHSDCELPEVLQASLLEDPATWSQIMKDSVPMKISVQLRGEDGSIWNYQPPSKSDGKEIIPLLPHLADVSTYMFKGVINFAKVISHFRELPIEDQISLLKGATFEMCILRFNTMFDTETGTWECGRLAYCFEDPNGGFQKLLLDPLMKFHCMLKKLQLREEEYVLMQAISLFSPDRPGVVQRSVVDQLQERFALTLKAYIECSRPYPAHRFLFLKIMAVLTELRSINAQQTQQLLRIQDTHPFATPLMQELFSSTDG
# Chain of Peroxisome proliferator-activated receptor gamma (Homo sapiens) (P37231 whole entry, looked up): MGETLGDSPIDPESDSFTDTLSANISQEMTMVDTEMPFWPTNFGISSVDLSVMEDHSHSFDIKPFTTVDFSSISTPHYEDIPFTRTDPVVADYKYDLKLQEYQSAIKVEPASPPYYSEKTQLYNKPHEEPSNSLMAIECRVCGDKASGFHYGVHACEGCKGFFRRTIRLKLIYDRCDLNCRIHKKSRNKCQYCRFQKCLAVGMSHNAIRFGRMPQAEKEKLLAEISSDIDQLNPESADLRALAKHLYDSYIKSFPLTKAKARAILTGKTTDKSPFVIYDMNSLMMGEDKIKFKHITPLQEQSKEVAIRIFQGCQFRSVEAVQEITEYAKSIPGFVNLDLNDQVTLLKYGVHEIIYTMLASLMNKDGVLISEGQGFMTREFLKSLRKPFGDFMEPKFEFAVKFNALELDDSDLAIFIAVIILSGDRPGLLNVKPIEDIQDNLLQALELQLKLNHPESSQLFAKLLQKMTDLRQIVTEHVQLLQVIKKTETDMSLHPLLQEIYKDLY
# Chain of Vitamin D3 receptor (Homo sapiens) (P11473 whole entry, looked up): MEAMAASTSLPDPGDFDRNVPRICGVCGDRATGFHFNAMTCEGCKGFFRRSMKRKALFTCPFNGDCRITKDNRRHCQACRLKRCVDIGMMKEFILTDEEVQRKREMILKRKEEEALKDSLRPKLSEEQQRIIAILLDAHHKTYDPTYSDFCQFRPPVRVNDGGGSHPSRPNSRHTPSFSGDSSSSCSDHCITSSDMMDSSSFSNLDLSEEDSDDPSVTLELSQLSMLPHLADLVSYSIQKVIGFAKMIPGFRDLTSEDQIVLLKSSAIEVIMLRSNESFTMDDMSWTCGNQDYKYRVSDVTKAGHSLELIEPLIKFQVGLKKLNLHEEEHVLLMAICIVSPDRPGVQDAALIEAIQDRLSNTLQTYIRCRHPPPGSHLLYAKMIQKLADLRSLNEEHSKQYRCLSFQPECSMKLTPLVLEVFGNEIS
# Chain of Thyroid hormone receptor beta (Homo sapiens) (P10828 whole entry, looked up): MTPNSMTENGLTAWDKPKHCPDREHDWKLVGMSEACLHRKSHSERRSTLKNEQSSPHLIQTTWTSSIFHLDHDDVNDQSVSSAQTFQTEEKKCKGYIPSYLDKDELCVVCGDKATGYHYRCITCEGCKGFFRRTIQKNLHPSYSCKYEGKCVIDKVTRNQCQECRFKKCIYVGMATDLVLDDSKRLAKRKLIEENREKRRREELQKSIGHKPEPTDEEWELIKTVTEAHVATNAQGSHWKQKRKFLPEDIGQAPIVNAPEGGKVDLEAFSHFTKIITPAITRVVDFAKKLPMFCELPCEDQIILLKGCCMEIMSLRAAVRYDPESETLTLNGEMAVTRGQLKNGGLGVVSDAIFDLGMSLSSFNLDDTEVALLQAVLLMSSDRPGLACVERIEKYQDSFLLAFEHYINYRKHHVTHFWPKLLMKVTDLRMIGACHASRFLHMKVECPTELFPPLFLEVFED
# Chain of Peroxisome proliferator-activated receptor alpha (Homo sapiens) (Q07869 whole entry, looked up): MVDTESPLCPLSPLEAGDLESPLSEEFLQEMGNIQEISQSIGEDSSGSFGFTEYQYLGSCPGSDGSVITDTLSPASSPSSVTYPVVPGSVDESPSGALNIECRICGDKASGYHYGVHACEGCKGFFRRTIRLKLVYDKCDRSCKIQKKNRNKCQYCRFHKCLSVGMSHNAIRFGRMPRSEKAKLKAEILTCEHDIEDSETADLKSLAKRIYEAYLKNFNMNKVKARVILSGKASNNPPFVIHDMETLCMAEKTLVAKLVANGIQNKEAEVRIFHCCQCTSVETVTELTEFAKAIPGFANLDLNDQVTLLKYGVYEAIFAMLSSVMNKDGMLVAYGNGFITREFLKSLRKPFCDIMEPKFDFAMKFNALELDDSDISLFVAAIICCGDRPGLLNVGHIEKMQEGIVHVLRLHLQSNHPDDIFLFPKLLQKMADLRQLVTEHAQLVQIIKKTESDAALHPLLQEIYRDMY
# Chain of Estrogen receptor (Homo sapiens) (P03372 whole entry, looked up): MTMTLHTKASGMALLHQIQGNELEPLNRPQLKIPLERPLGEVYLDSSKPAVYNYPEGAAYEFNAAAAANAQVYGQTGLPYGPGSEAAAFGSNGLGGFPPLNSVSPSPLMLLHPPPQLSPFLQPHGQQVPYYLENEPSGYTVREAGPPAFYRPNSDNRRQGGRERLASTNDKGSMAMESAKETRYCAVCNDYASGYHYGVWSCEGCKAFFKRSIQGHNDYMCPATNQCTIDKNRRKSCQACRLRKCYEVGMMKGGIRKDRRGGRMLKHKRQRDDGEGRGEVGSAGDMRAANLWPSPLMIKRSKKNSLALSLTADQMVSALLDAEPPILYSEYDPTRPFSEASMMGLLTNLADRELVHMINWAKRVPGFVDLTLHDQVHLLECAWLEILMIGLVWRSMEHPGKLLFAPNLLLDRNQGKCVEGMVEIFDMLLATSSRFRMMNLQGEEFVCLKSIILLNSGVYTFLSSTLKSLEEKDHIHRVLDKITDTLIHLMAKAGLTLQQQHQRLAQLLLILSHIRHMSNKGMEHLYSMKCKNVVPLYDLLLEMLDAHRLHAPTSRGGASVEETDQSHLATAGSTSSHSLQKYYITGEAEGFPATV
# Chain of Glucocorticoid receptor (Homo sapiens) (P04150 whole entry, looked up): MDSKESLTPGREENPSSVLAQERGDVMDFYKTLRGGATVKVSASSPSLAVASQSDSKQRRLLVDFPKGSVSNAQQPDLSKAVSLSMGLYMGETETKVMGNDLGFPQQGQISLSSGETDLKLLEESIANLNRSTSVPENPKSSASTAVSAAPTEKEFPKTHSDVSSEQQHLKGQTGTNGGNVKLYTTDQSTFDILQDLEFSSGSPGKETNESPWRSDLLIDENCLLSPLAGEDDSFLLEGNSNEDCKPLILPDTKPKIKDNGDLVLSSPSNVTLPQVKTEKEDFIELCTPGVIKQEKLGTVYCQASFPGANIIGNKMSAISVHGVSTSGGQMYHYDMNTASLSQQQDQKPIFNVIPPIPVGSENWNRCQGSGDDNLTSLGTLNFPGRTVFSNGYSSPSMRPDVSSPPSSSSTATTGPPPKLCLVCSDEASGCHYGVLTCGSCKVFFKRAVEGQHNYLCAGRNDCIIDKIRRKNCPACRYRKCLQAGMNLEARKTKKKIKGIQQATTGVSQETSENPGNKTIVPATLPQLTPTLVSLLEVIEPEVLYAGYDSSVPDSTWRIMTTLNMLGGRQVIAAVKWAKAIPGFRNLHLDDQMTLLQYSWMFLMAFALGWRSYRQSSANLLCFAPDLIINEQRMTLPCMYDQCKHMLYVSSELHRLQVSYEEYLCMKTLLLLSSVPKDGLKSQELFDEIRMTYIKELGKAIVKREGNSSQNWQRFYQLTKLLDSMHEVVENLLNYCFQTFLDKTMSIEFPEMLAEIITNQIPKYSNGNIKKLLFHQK
SMILES,Potency [1],outcome [2],Potency [3],outcome [4],max response [5] [%],Potency [6],max response [7] [%],max response [8],activation [9],max response [10],Potency [11],max response [12],max response [13],Potency [14],max response [15],outcome [16],activation [17],Potency [18],Potency [19],activation [20]
CCCCOCCOCCOCCO,inactive,inactive,inactive,inactive,-9.78,inactive,1.39,-1.08% (inactive),-0.915% (inactive),-1.01% (inactive),inactive,5.3% (inactive),-2.85% (inactive),inactive,2.44% (inactive),inactive,–,–,–,–
CCCCOCCOCCO,inactive,inactive,inactive,inactive,-10.9,inactive,1.46,-25.6% (inactive),-0.601% (inactive),-0.568% (inactive),inactive,3.56% (inactive),-12.6% (inactive),inactive,-2.42% (inactive),inactive,-5.88% (inactive),inactive,inactive,–
O=C1CCCCCCCCCCC1,inactive,inactive,–,–,-19.7,inactive,-10.4,4.14% (inactive),–,-0.988% (inactive),inactive,-14.8% (inactive),-4.39% (inactive),inactive,0.58% (inactive),inactive,-8.83% (inactive),inactive,inactive,0.997% (inactive)
CCCCOCCOCCOC(C)=O,inactive,–,inactive,inactive,-16.2,inactive,–,–,-2.2% (inactive),-0.313% (inactive),–,–,5.77% (inactive),inactive,-2.22% (inactive),inactive,-1.04% (inactive),inactive,inactive,-2.27% (inactive)
CC1=CC2C3CC(C=C3C)C2C1 (stereo not drawn),inactive,inactive,inactive,inactive,-8.84,inactive,-10.9,3.65% (inactive),-0.782% (inactive),-1.19% (inactive),inactive,1.82% (inactive),–,inactive,-0.63% (inactive),inactive,1.22% (inactive),inactive,inactive,-1.81% (inactive)
CC(=O)CC(=O)Nc1ccccc1C,inactive,inactive,inactive,inactive,16.5,inactive,14.1,-30.4% (inactive),-0.183% (inactive),-0.992% (inactive),inactive,-6.37% (inactive),-10.9% (inactive),inactive,–,–,2.41% (inactive),inactive,inactive,–
CC1(C)CC(OC(=O)CCCCCCCCC(=O)OC2CC(C)(C)NC(C)(C)C2)CC(C)(C)N1,inactive,inactive,inactive,inactive,-2.95,inactive,5.99,-19.6% (inactive),2.54% (inactive),-4.12% (inactive),inactive,–,-10.1% (inactive),inactive,-0.828% (inactive),inactive,-2.43% (inactive),inactive,inactive,0.228% (inactive)
CC1(C)CC(N)CC(C)(CN)C1 (stereo not drawn),inactive,inactive,–,–,-8.73,inactive,-12.5,4.46% (inactive),-0.653% (inactive),-3.48% (inactive),inactive,-2.66% (inactive),-2.22% (inactive),inactive,-2.15% (inactive),inactive,10.3% (inactive),inactive,inactive,–
C#CCOC(=O)[C@@H](C)Oc1ccc(Oc2ncc(Cl)cc2F)cc1,inactive,inactive,inactive,inactive,-11.8,inactive,-4.05,-3.03% (inactive),–,-0.41% (inactive),inactive,-3.32% (inactive),-6.8% (inactive),inactive,-2.33% (inactive),inactive,–,–,–,-1.36% (inactive)
C1CCC2(CCCCO2)OC1,inactive,inactive,inactive,inactive,-20.2,inactive,-9.54,-3.1% (inactive),–,–,inactive,2.39% (inactive),3.07% (inactive),inactive,-2.06% (inactive),inactive,-8.41% (inactive),inactive,inactive,–
Cc1nn(C)c(Oc2ccccc2)c1/C=N/OCc1ccc(C(=O)OC(C)(C)C)cc1,inactive,–,–,–,-10.3,inactive,–,–,–,2.08% (inactive),inactive,–,–,inactive,–,inactive,-3.9% (inactive),inactive,inactive,–
O=c1n(CCO)c(=O)n(CCO)c(=O)n1CCO,inactive,inactive,inactive,inactive,-13.7,inactive,-6.53,2.33% (inactive),4.3% (inactive),0.0492% (inactive),–,-11.6% (inactive),-6.36% (inactive),inactive,-0.84% (inactive),–,–,–,inactive,0.674% (inactive)
